Source: ChEMBL document CHEMBL4513216, “Probing the Open Global Health Chemical Diversity Library for Multistage-Active Starting Points for Next-Generation Antimalarials” (ACS Infect Dis, 2020)
The campaign covered roughly 68,000 compounds. About 2,700 (4%) showed an effect of 50% or more. For the sample, strong results were picked, then their nearest neighbours and some compounds at random.

tested on: Plasmodium berghei; experiment: Screen against P. berghei liver stage (PbLuc), transformed with Luciferase, at 2uM; type: functional, HepG2; settings: tested at 2 uM

Compared with O=C(CCc1ccccc1Br)NCC(=O)NCc1ccccc1, Cc1ccc(S(=O)(=O)NC(=O)CCc2ccccc2)cc1N(C)C is higher in INHIBITION: -13.34% for the first, 0.01% for the second.

Going from CCc1noc(C(C)N(C)CC(=O)Nc2cccc(C)c2C)n1 (centres undefined) to CCc1noc(C(C)N(C)CC(=O)Nc2c(C)cccc2C)n1 (centres undefined), the INHIBITION rises from 1.73% to 32.81%.

Going from CCc1noc(C(C)N(C)CC(=O)Nc2ccc(Br)cc2C)n1 (centres undefined) to Cc1noc(NC(=O)c2ccc(Br)cc2)n1, the INHIBITION falls from 53.57% to -43.47%.

First: CC[C@@H](CO)Nc1nccc(-c2c[nH]c3cc(C(=O)OC)ccc23)n1
Second: CC[C@@H](CO)NC(=O)c1coc(COc2ccc3sc(C)nc3c2)n1
The INHIBITION of the first is higher: 17.01% for the first, -10.58% for the second.

Compared with Cc1cccc(CNC(Cc2ccsc2)c2nccs2)n1 (centres undefined), COCc1csc(NC(=O)NCc2ccsc2)n1 is lower in INHIBITION: 24.13% for the first, -21.99% for the second.

First: CNc1cc(C)nc(C2CN(Cc3cc[nH]n3)CCO2)c1 (centres undefined)
Second: CCCc1n[nH]c(C2CN(CCS(=O)(=O)CC)CCO2)n1 (centres undefined)
The INHIBITION of the first is higher: 21.37% for the first, -5.7% for the second.

Going from CCCS(=O)(=O)N1CCC2(CC1)CCn1c(-c3cnn(C)c3)cnc12 to CN(C)C(=O)C1CCC2(CCN(Cc3cnn(C)c3)CC2)C1 (centres undefined), the INHIBITION falls from 18.05% to 9.65%.

First: CCn1cnnc1CNC(=O)c1cc(Cl)ccc1O
Second: CCn1cnnc1CNC(=O)c1cc(Cl)ccc1F
The INHIBITION of the first is lower: 2.1% for the first, 54.99% for the second.

Compared with CC(CNC(=O)c1cc(Cl)ccc1I)N1CCCC1 (centres undefined), CC(CNC(=O)c1cc(Cl)ccc1F)N1CCCC1 (centres undefined) is higher in INHIBITION: 10.11% for the first, 50.94% for the second.

First: CC(CNC(=O)c1ccc(Cl)cc1F)N1CCCC1 (centres undefined)
Second: CCn1cnnc1CNC(=O)c1ccc(Cl)cc1F
The INHIBITION of the first is lower: 9.57% for the first, 39.32% for the second.

First: CCn1cnnc1CCNC(=O)c1ccc(Br)cc1F
Second: CCn1cnnc1CCNC(=O)c1ccc(F)c(Br)c1
The INHIBITION of the first is lower: -13.8% for the first, 2.9% for the second.

Going from CCn1cnnc1CCNC(=O)CCNC(=O)c1ccccc1F to CCOc1cccc(CCNC(=O)Cc2ccccc2O)n1, the INHIBITION rises from 52.98% to 76.82%.

First: Cn1c(N2CCOCC2)nc2cc(C(=O)N3CCC(O)(CO)C3)ccc21 (centres undefined)
Second: Cc1occc1C(=O)N1CC[C@@H](N2CCOCC2)[C@@H]1Cc1ccccc1
The INHIBITION of the first is higher: -2.63% for the first, -23.67% for the second.

Going from N#CCC(=O)NCc1nnc2n1CCN(Cc1ccco1)C2 to CCCn1cnnc1CNC(=O)C1COc2ccc(OC)cc2C1 (centres undefined), the INHIBITION rises from -4.53% to 21.14%.

Compared with CCN(CCCN1CCOCC1)C(=O)c1cnn(CC)c1, CC1=C(CCN2C[C@H](O)[C@@H](N3CCOCC3)C2)C(C)(C)CCC1 is lower in INHIBITION: 35.54% for the first, -57.94% for the second.

First: O=C(NC1CCCC1)N1CC[C@H]2[C@H]1CCN2c1nncs1
Second: Cc1nc(CC(=O)N2CCC(c3ccn4nccc4n3)CC2)cs1
The INHIBITION of the first is higher: 49.25% for the first, 3.03% for the second.

Going from C=C(C)COc1ccccc1CN1CCCC(C(=O)NCCCO)C1 (centres undefined) to Cc1c[nH]c(C2CCCN(Cc3ccccc3C(=O)O)C2)n1 (centres undefined), the INHIBITION rises from -25.95% to -2.35%.

Going from CN(C)C(=O)CN1CC[C@H]2CN(S(C)(=O)=O)C[C@@H]2C1=O to CNC(=O)CS(=O)(=O)C1CCN(S(=O)(=O)c2cccc(Cl)c2C)CC1, the INHIBITION falls from 21.06% to -52.21%.

Compared with CNC(=O)CS(=O)(=O)C1CCN(S(=O)(=O)c2ccccc2Cl)CC1, CNC(=O)CS(=O)(=O)C1CCN(S(=O)(=O)c2ccccc2Br)CC1 is lower in INHIBITION: 68.69% for the first, 27.5% for the second.

Going from Cc1ccc(NC(=O)Nc2cnc(N3CCN(C)CC3)nc2)cc1 to COC(=O)c1cc(C(=O)N2CCN(C)CC2)n(-c2ccccc2)n1, the INHIBITION rises from -4.34% to 15.4%.

Compared with COc1ccc(OCCCNCCn2cccn2)cc1, CC[C@@H](CO)NC(=O)c1coc(COc2ccc(OC)cc2)n1 is higher in INHIBITION: 31% for the first, 53.26% for the second.

First: CC(=O)N1CCN(C(=O)CCc2cc(Br)cs2)CC1
Second: CN1CCN(C(=O)CCc2cc(Br)cs2)CC1
The INHIBITION of the first is lower: 26.74% for the first, 72.05% for the second.

First: CN(C)C1CCN(C(=O)CCc2cc(Br)cs2)CC1
Second: Cc1nc(C)c(CC(=O)N2CCC(c3ccn4nccc4n3)CC2)s1
The INHIBITION of the first is higher: 41.05% for the first, 3.58% for the second.

Going from COCCC(=O)N1CCc2c(CNc3ncccn3)cncc2C1 to CC(C)n1nc(CNc2ncccn2)c2c1CN(C1CCOCC1)CC2, the INHIBITION rises from 17.77% to 38.49%.

First: CCSC1(CNc2ncc(Br)cn2)CCOCC1
Second: CO[C@@H]1CN(Cc2scnc2C)[C@@H]2CCCO[C@@H]21
The INHIBITION of the first is lower: 13.53% for the first, 34.23% for the second.

First: NCC1[C@H]2CN(CCc3ccccc3)C[C@@H]12 (some centres undefined)
Second: NCC1[C@H]2CN(Cc3ccccc3)C[C@@H]12 (some centres undefined)
The INHIBITION of the first is lower: -7.41% for the first, 55.7% for the second.

First: NCC1[C@H]2CN(Cc3cccc(Cl)c3)C[C@@H]12 (some centres undefined)
Second: CC(C)(C)SCC(=O)NC(C)(C(N)=O)c1cccc(Cl)c1 (centres undefined)
The INHIBITION of the first is higher: 45.77% for the first, -20.64% for the second.

Going from CN(C)Cc1cc(=O)n2c(n1)CN(C(=O)c1ccc[nH]1)CCC2 to Cc1cc(=O)[nH]c(NCCNC(=O)c2ccccc2N2CCCC2)n1, the INHIBITION rises from -16.33% to 41.14%.

Compared with O=C(CCC1CCN(C2CSCCSC2)CC1)NCC1CCCO1 (centres undefined), O=C(CCn1ncc2c(Cl)cccc21)NCC1CC1 is higher in INHIBITION: -15.37% for the first, 20.8% for the second.

First: Cc1nc(O)cc(CCNC(=O)CN2CCCCCC2)n1
Second: Cc1cc(=O)[nH]c(NCCNC(=O)CN2CCCCCC2)n1
The INHIBITION of the first is lower: 4.12% for the first, 56.93% for the second.

Going from CC(C)C(=O)NCCCn1ncc2c(Cl)cccc21 to CCOc1cccc(CCNC(=O)Cc2ccn[nH]2)n1, the INHIBITION rises from -7.01% to 14.82%.

Compared with CSCC(=O)N(C)Cc1ccc(N(C)C)cc1, Cc1nc2cc(O)nn2c(C)c1CCC(=O)N(C)Cc1ccccc1 is higher in INHIBITION: -20.68% for the first, 37.41% for the second.

First: Cc1ccc2cc(CN(C)Cc3ccncn3)c(=O)[nH]c2c1
Second: CCOc1cccc(CCNC(=O)Cc2cccc(O)c2)n1
The INHIBITION of the first is lower: -20.98% for the first, 26.74% for the second.

First: CN(Cc1cccc2ncccc12)C(=O)CCC(F)(F)F
Second: CN(C(=O)CCC(F)(F)F)c1cccc2ncccc12
The INHIBITION of the first is lower: -22.2% for the first, 59.67% for the second.

First: CCCC(=O)N(C)c1cccc2ncccc12
Second: CCCN(C(=O)c1ocnc1C)C1CCCN(Cc2ccccc2)C1 (centres undefined)
The INHIBITION of the first is higher: 28.14% for the first, 4.72% for the second.

First: CCN(CC)S(=O)(=O)N(C)Cc1ccc2c(c1)OCCO2
Second: CCN(CC(=O)NCCc1nc(C)no1)Cc1ccc(Cl)cc1
The INHIBITION of the first is higher: 8.06% for the first, -45.29% for the second.

First: Cc1nc2cc(O)nn2c(C)c1CCC(=O)N(C)CCC(C)C
Second: CCN(CC)C(=O)CCc1c(C)nc2cc(O)nn2c1C
The INHIBITION of the first is higher: 65.38% for the first, 18.97% for the second.

Compared with CC(C)(C)c1cc(CNC(=O)c2cc(COc3ccccc3)[nH]n2)[nH]n1, CN(CCCOc1ccccc1)C(=O)c1csc(-c2nnc[nH]2)n1 is higher in INHIBITION: -103.13% for the first, 35.94% for the second.

Going from Cc1nn(C)c(C)c1NC(=O)CN1CCCC1c1noc(C(C)C)n1 (centres undefined) to Cc1nc(C)n(C2CCCN(C(=O)c3ncoc3C(C)C)C2)n1 (centres undefined), the INHIBITION falls from 12.66% to -12.27%.

First: Cc1sc2nc(CCN)nc(N3CCS(=O)(=O)CC3)c2c1C
Second: Cc1sc2nc(CCN)nc(N3CCN(S(C)(=O)=O)CC3)c2c1C
The INHIBITION of the first is higher: 60.04% for the first, 20.77% for the second.

Going from CCOC(=O)N1CCN(c2nc(CCN)nc3sc(C)c(C)c23)CC1 to Cc1noc(C)c1CC(=O)N1CCC(c2ccn3nccc3n2)CC1, the INHIBITION rises from 17.89% to 52.57%.

Going from CCn1cc(Cl)c(C(=O)Nc2ccc3c(c2)C(C)(C)C(=O)N3C)n1 to CSC(C)(C)CNC(=O)NCc1cccc(-n2ccnc2)c1, the INHIBITION falls from 14.61% to -27.12%.

Going from COC(=O)c1cc(C(=O)N2CCC(C)CC2)n(-c2ccccc2)n1 to COC(=O)c1cc(C(=O)N2CCCCCC2)n(-c2ccccc2)n1, the INHIBITION rises from 35.23% to 63.95%.

Going from CC(C)OCCCNC(=O)CS(=O)(=O)Cc1ccc(C(C)(C)C)cc1 to CC(C)C(O)C(C)(C)CNC(=O)NCc1ccc(-n2cncn2)cc1 (centres undefined), the INHIBITION rises from 33.22% to 53.19%.

Compared with COCc1csc(NC(=O)NCc2ccccn2)n1, COCc1csc(NC(=O)NCc2ccc(C)s2)n1 is higher in INHIBITION: -4.91% for the first, 50.93% for the second.

Compared with COc1ccc(CCC(=O)NC2CCC(O)CC2)cc1OC (centres undefined), CO[C@H]1CC[C@H]2[C@H]1OCCN2CCOCc1ccccc1 is higher in INHIBITION: -59.24% for the first, -4.99% for the second.

Compared with CC(C)c1ocnc1C(=O)N1CCCC(c2ccn[nH]2)C1 (centres undefined), Cc1[nH]ncc1C(=O)N1CCCC(c2ccn[nH]2)C1 (centres undefined) is lower in INHIBITION: 70.81% for the first, -1.46% for the second.

Compared with CC(O)CC(C)(C)CNC(=O)NCc1cccc(-n2cncn2)c1 (centres undefined), CSC(C)(C)CNC(=O)NCc1cccc(-n2cncn2)c1 is higher in INHIBITION: 1.22% for the first, 54.29% for the second.

First: CC(O)(CNC(=O)NCc1cccc(-n2cncn2)c1)c1ccco1 (centres undefined)
Second: CC(NC(=O)Nc1ccc(-n2cncn2)cc1)C(=O)NC(C)(C)C (centres undefined)
The INHIBITION of the first is lower: -33.81% for the first, 12.01% for the second.

First: Cn1cc(Cl)cc1C(=O)N1CCCN(Cc2ccccc2)CC1
Second: CCN1CCN(CC(O)c2cc(Cl)ccc2Cl)CC1 (centres undefined)
The INHIBITION of the first is higher: -7.88% for the first, -31.79% for the second.

First: Cc1noc(C)c1CNC1CCN(c2ccccc2OC(F)F)C1 (centres undefined)
Second: CC[C@H](CO)NC(=O)c1coc(COc2ccccc2F)n1
The INHIBITION of the first is lower: -15.77% for the first, -9.75% for the second.

First: CCOCCN1CCN(CC(O)c2cc(Cl)ccc2Cl)CC1 (centres undefined)
Second: OCCN1CCN(CC(O)c2cc(Cl)ccc2Cl)CC1 (centres undefined)
The INHIBITION of the first is higher: 50.61% for the first, -21.76% for the second.

Compared with O=C(Nc1ccccc1)c1ccc2c(c1)C1(CCCCC1)CN2, CSCCNC(=O)c1coc(COc2ccc(F)cc2)n1 is higher in INHIBITION: -9.98% for the first, 1.88% for the second.

Going from Cn1cc(CN2CCO[C@@H]3CN(Cc4ccoc4)C[C@@H]3C2)cn1 to COC(=O)CCNC(=O)c1coc(COc2ccc(F)cc2)n1, the INHIBITION rises from -0.35% to 56.16%.

CNS(=O)(=O)CCNC(=O)c1coc(COc2ccc(F)cc2)n1 was tested, and the INHIBITION was -38.4%.
